Test results reported in PubChem BioAssay AID504727 (Broad Institute, 2011).
Calls of active or inactive are those of the source.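 How the source made its calls: active means fitted half-maximal concentration AC50 at or below ten times the highest valid tested dose, with signal falling as DNA is displaced (actives reach about 34 µM in these data); inconclusive means flat fit at moderate signal loss, or poor fit quality; inactive means the rest, including signal rising instead of falling.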

Assay: DNA intercalators displacing acridine orange, dose response, artefact control for KSHV LANA DNA-binding inhibitor project, biochemical, fluorescence polarization, cherry-picked samples, set 2 (AID 504727)
Details: AC50: Acridine orange-DNA displacement; series mostly up to 35 µM
For COc1cc2c(cc1OC)CN(C(=O)c1ccc(S(=O)(=O)N3CCCC3)cc1)CC2, the AC50 was “inactive”.
With CCN(CC)S(=O)(=O)N1CCN(S(=O)(=O)N2CCOCC2)CC1 the AC50 was “inactive”.
In the case of O=C(Cn1nc(Cc2ccncc2)c2ccccc2c1=O)N1CCN(C(=O)c2ccco2)CC1, the AC50 is reported as 4260 nM (active).
With CCOc1ccc(-n2c(Cc3cc(=O)[nH]c(=O)[nH]3)nnc2SCc2cccnc2)cc1 the AC50 was “inactive”.
With C=C1c2cccc(O)c2C(O)=C2C(=O)[C@]3(O)C(O)=C(C(N)=O)C(=O)[C@@H](N(C)C)[C@@H]3[C@@H](O)[C@H]12 the AC50 was “inactive”.
For CCc1noc(C)c1C(=O)N1CCCC(N2CCN(c3ccc(F)cc3)CC2)C1 (stereo not drawn), the AC50 was “inactive”.
For Cc1ccc(-c2nnc(-c3ccc(NC(=O)c4ccco4)cc3)o2)cc1, the AC50 was “inactive”.
For Cc1ccc2cccc(OCC(=O)NCCC3=CCCCC3)c2n1, the AC50 was “inactive”.
With CCCCNc1c2c3c(cccc3n(C)c1=O)C(=O)c1ccccc1-2 the AC50 was 2250 nM (active).
With CC[C@H](C)[C@H](NC(N)=O)C(=O)Nc1ccc(NC(C)=O)cc1 the AC50 was “inactive”.
For CCC(C)[C@H](NC(=O)[C@@H]1Cc2ccccc2CN1)C(=O)Nc1ccc2c(c1)OCO2 (stereo partly drawn), the AC50 was “inactive”.
With Nc1c(-c2ccccn2)cnn1-c1nc(-c2ccc(F)cc2)cs1 the AC50 was “inactive”.
For O=[N+]([O-])c1cc(-n2cnnn2)ccc1N1CCC(Cc2ccccc2)CC1, the AC50 was “inactive”.
In the case of CCOc1ccc(/C=C2\CCCc3c2nc2ccccc2c3C(=O)O)cc1OC, the AC50 is reported as 1730 nM (active).
With O=C1c2cccc3c(O)ccc(c23)C(=O)N1c1ccc(Cl)cc1 the AC50 was 2950 nM (active).
With CCN(CC(=O)NCc1cccs1)C(=O)c1ccc(S(=O)(=O)Nc2ccccc2C)cc1 the AC50 was “inactive”.
For NNc1nnc2c3cc(F)ccc3n(Cc3ccccc3)c2n1, the AC50 was “inactive”.
With Nc1nc(C(F)(F)F)cc(=O)[nH]1 the AC50 was “inactive”.
With CCOC(=O)C1(Cc2cccc(F)c2)CCN(Cc2c(C)nn(CC)c2C)CC1 the AC50 was “inactive”.
In the case of O=C(CN1C(=O)/C(=C/c2ccco2)SC1=S)Nc1ccc(C(=O)O)c(O)c1, the AC50 is reported as “inactive”.
For CC1CC(C)CN(C(=O)c2ccc3ncsc3c2)C1 (stereo not drawn), the AC50 was “inactive”.
For CNC(=S)Nc1cccc(C(=O)OC)c1, the AC50 was “inactive”.
In the case of COc1ccc(N=C2SC(CC(=O)Nc3ccccc3)C(=O)N2Cc2ccco2)cc1 (stereo not drawn), the AC50 is reported as “inactive”.
For CC(Sc1nc(-c2ccco2)nc2c1c(=O)n(C)c(=O)n2C)C(=O)O (stereo not drawn), the AC50 was “inactive”.
In the case of Cc1ccc(OCC(=O)O/N=C(\N)Cc2ccc([N+](=O)[O-])cc2)cc1C, the AC50 is reported as “inactive”.
For CCN1/C(=C2/SC(=S)N(NC(C)=O)C2=O)Sc2ccc(OC)cc21, the AC50 was 18800 nM (active).
In the case of O=C(Nc1cc(Cl)ccc1-n1cncn1)c1cccs1, the AC50 is reported as “inactive”.
For O=C1CCN2C=Nc3cccc4ccc1c2c34, the AC50 was 2290 nM (active).
For CN(c1ccccc1)S(=O)(=O)c1cccc(NS(=O)(=O)c2cccc(C(=O)O)c2)c1, the AC50 was “inactive”.
With NNC(=O)C1C(O)CCC2CN3CCc4c([nH]c5ccccc45)C3CC21 (stereo not drawn) the AC50 was “inactive”.
For CC(C(=O)O)N1C(=O)/C(=C/C=C/c2ccco2)SC1=S (stereo not drawn), the AC50 was “inactive”.
With Cc1cnc(NC(=O)Cc2c[nH]c3ccccc23)s1 the AC50 was “inactive”.
With COc1cccc(NC(=S)N2CCN(C(c3ccccc3)c3ccccc3)CC2)c1 the AC50 was “inactive”.
With CN(C)/C=C1\C=C2C(=O)c3ccccc3N2C1=O the AC50 was 65 nM (active).
In the case of O=c1nc(N2CCOCC2)ccn1-c1nc(-c2ccccc2)sc1-c1ccccc1, the AC50 is reported as “inactive”.
In the case of Cc1ccc(N(C)C(=O)C2CCCN2S(=O)(=O)c2ccc3c(c2)n(C)c(=O)c(=O)n3C)cc1 (stereo not drawn), the AC50 is reported as “inactive”.
In the case of O=C(c1ccccc1)c1ccc(O)cc1O, the AC50 is reported as 7300 nM (active).
In the case of O=C(O)CN1C(=O)/C(=C\c2cc(Br)ccc2OCc2ccc([N+](=O)[O-])cc2)SC1=S, the AC50 is reported as “inactive”.
